# Assay results published in PubChem BioAssay (NCATS).
# Records with an inconclusive call do not appear. Active and inactive are the calls of the source. Unless noted, calls come from the whole dose curve; as a rule, active = well fitted curve in the direction sought with a large enough effect; inconclusive = small, poorly fitted or top-dose-only effect, or another doubt; inactive = no such curve, though single readings can be large; an effect the other way counts as inactive or inconclusive.
# Legend:
# [1] = target: Rap guanine nucleotide exchange factor 4 (Homo sapiens) (UniProt Q8WZA2); experiment: Confirmatory qHTS for antagonist of cAMP-regulated guanine nucleotide exchange factor 4 (EPAC2) (AID 1645885); note: nearly all actives have a fitted effect of over 25% in size; note: potency is the fitted concentration of half-maximal effect; for activity change, negative = inhibition: % is set by controls: 0 for no effect and ±100 for the full control effect
# [2] = NCATS anti-infectives library activity on HEK293 viability as a counter-qHTS vs the C. elegans viability qHTS (AID 1745854);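 note: HEK293 cells exposed to compounds for 24 hr before the viability read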; note: potency is the fitted concentration of half-maximal effect
# Excerpt: (§1) Assay Development and Screening Technology Laboratory (ADST)
# (§2) National Center for Advancing Translational Sciences (NCATS), Rockville, MD
# (§3) National Institute of Health (NIH), Bethesda, Maryland
# (§4) Caenorhabditis elegans has helped elucidate the evolutionarily conserved genetics underlying pathways and cellular processes implicated in human disease and may be ideally positioned to reveal novel pharmacological properties of exiting drugs. The organism's short life cycle and microscopic size is applicable to the technical requirements of high-throughput screening. Here a quantitative high-throughput screening (qHTS)-based forward chemical biology platform has been developed using C. elegans. 384-well microtiter plate laser scanning cytometry was used in the rapid detection and quantification of the fluorescent protein-encoded phenotype to score worm viability. In a proof-of-concept study, the pharmacological qHTS profile obtained from a library of 643 anti-infective compounds.
# 1. Inglese, J., Auld, D. S., Jadhav, A., Johnson, R. L., Simeonov, A., Yasgar, A., Zheng, W., and Austin, C. P. (2006) Quantitative high-throughput screening: A titration-based approach that efficiently identifies biological activities in large chemical libraries, P Natl Acad Sci USA 103, 11473-11478.
# 2. Auld, D. S., Johnson, R. L., Zhang, Y. Q., Veith, H., Jadhav, A., Yasgar, A., Simeonov, A., Zheng, W., Martinez, E. D., Westwick, J. K., Austin, C. P., and Inglese, J. (2006) Fluorescent protein-based cellular assays analyzed by laser-scanning microplate cytometry in 1536-well plate format, Method Enzymol 414, 566-589.
# 3. Zuck, P., Lao, Z., Skwish, S., Glickman, J. F., Yang, K., Burbaum, J., and Inglese, J. (1999) Ligand-receptor binding measured by laser-scanning imaging, Proc Natl Acad Sci U S A 96, 11122-11127.
# PROTOCOL TABLE (as described by Inglese J, Shamu CE and Guy RK. 2007)
# SEQUENCE No. (e.g., 1, 2, 3, etc.); […] (e.g., C. elegans, Compounds, Incubation, Read, etc.); VALUE and DESCRIPTION.
# 1. Compounds. Library compounds and digitonin control added at 25 nL per well to 7 assay ready 1536-well Greiner white/solid bottom high base, TC plates and two DMSO control plates, transferred by Echo acoustic dispenser.
# 2. Cells. Seed 1500 HEK293 per well in 6 uL into assay ready Greiner 1536-well plates.
# 3. Incubation. Incubate plated cells with compounds at 37C in 5% CO2, 95% RH for 24 hr.
# 4. Reagent. Add 4 uL of CellTiter-Glo reagent from Promega per well of Greiner 1536-well plates with BioRAPTR FRD.
# 5. Incubation. Incubate treated cells at room temperature for 10 min., protect from light.
# 6. Detector. CellTiter-Glo luminescence measured using CCD-based camera (Viewlux) with settings as follows: Exposure, 1 sec; Gain, High; Speed, Slow; Binning, 2X.
# NOTES (numbers refer to Sequence numbers above; values are from representative experiments)
# 1. NIH Anti-Infectives library pre-dispensed into 7 assay ready 1536-well Greiner white/solid bottom high base, TC plates with Echo 555 acoustic dispenser. Most compounds dispensed at 10 mM high concentration and plated in 7-pt 1:5 inter-plate titration at 25 nl / well for a final assay concentration range of 41.7 uM - 2.7 nM. Two 1536-well Greiner assay plates of DMSO plated as screening controls to be read at the beginning and the end of the screen. Controls included DMSO vehicle control added at 25 nl/well to each well of column 1 and […] (83.3 uM final assay concentration), and Digitonin titrated 1:2 at 25 nl/ well to column 4 in duplicate for a final assay concentration range of 83.3 uM - 2.5 nM.
# 2. HEK293 cells grown for 48 hr in one T175 culture flask in DMEM high glucose media supplemented with 10% FBS and 1% Pen/Strep antibiotic. Cells trypsinized and diluted in 10 ml supplemented media, strained through 40 µm cell strainer, and diluted to a total volume of 40 ml with supplemented media. […]
# [3] = NCATS anti-infectives library activity on the primary C. elegans qHTS viability assay (AID 1745855; calls by dose curve); details: C. elegans worm area imaging, day 7; at 41.8 µM (top of the series)
# Excerpt: as §1, §2, §3
# as §4, with “In a proof-of-concept study, the pharmacological qHTS profile obtained from a library of 643 anti-infective compounds.” left out
# 1. […] P. (2006) Quantitative high-throughput screening: A titration-based approach that efficiently identifies biological activities in large chemical libraries, P Natl Acad Sci USA 103, 11473-11478.
# 2. […] P., and Inglese, J. (2006) Fluorescent protein-based cellular assays analyzed by laser-scanning microplate cytometry in 1536-well plate format, Method Enzymol 414, 566-589. […]
# SEQUENCE No. (e.g., 1, 2, 3, etc.); […] (e.g., C. elegans, Compounds, Incubation, Read, etc.); VALUE and DESCRIPTION. […]
# [4] = target: Catechol O-methyltransferase (Homo sapiens) (UniProt P21964); experiment: Confirmatory Screen for Target Class Profiling of Small Molecule Inhibitors of Methyltransferases (AID 1745852; calls by dose curve; for activity change, negative = inhibition: % is set by controls: 0 for no effect and ±100 for the full control effect); details: MTase-Glo luminescence, SAH detection, recombinant enzyme; measured here: COMT max response; stronger effect = lower value
# [5] = target: Guanidinoacetate N-methyltransferase (Homo sapiens) (UniProt Q14353); experiment: as above; details: MTase-Glo luminescence, SAH detection, recombinant enzyme; at 57.3 µM (top of the series)
# [6] = target: Nicotinamide N-methyltransferase (Homo sapiens) (UniProt P40261); experiment: as above; details: MTase-Glo luminescence, SAH detection, recombinant enzyme; measured here: NNMT max response; stronger effect = lower value
# [7] = target: Phenylethanolamine N-methyltransferase (Homo sapiens) (UniProt P11086); experiment: as above; details: MTase-Glo luminescence, SAH detection, recombinant enzyme; measured here: PNMT max response; stronger effect = lower value
# [8] = Viability counterscreen for antagonist of constitutive androstane receptor (CAR) against the NCATS DSHEA and TCM libraries (AID 1794837);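 note: compound exposure lasted 24 h before viability reading; 0% is about no effect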
# How it was run: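 HepG2-CYP2B6-hCAR cells (2,500/well) were allowed to attach for 5 h, then exposed to compounds with 48 uM CITCO for 24 h at 37C. Viability was read by CellTiter-Fluor fluorescence after 1 h.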
# [9] = Viability counterscreen for agonist of constitutive androstane receptor (CAR) against the NCATS DSHEA and TCM libraries (AID 1794838); note: 0% is about no effect
# Excerpt: as §1, §2, §3
# Dietary Supplements and Natural Products have minor oversight of their safety and efficacy. We assembled a collection of Dietary Supplements and Natural Products (DSNP) as well as Traditional Chinese Medicinal (TCM) Plant extracts, which were screened against an in vitro panel of assays, including a liver cytochrome p450 enzyme panel, CAR/PXR signaling pathways, and P-gp transporter assays, to assess their activity. This pipeline facilitated the interrogation of Natural Product-Drug Interaction (NaPDI) through prominent metabolizing pathways. In addition, we compared the activity profiles of the DSNP/TCM substances with those of an approved drug collection. […] Overall, we highlight four significant bioactivity profiles (measured by p-values) as examples of this prediction. […]
# 8; Detector 1; Fluorescence intensity; ViewLux plate reader (excitation 405 nm, emission 540 nm). […]
# 11; Detector 2; Luminescence intensity; ViewLux. […]
# 8. Fluorescence intensity (Ex/Em = 405 nm/540 nm) is obtained using the ViewLux plate reader to determine cell viability. […]
# 10. Luminescence intensity is read using the ViewLux detector. […]
# [10] = target: Nuclear receptor subfamily 1 group I member 3 (Homo sapiens) (UniProt Q14994); experiment: Primary qHTS for agonist of constitutive androstane receptor (CAR) against the NCATS DSHEA and TCM libraries (AID 1794839);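 note: HepG2 cells expressing human CAR with a CYP2B6 reporter plus PK11195 antagonist; 0% is about no effect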
# How it was run: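 HepG2-CYP2B6-hCAR cells (2,500/well) were attached for 5 h, then treated for 24 h at 37 °C with compounds plus 0.75 µM PK11195. Luciferase luminescence (ONE-Glo) was read, with CellTiter-Fluor viability (Ex/Em 405/540 nm).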
# Chain of Nicotinamide N-methyltransferase (Homo sapiens) (P40261 whole entry, looked up): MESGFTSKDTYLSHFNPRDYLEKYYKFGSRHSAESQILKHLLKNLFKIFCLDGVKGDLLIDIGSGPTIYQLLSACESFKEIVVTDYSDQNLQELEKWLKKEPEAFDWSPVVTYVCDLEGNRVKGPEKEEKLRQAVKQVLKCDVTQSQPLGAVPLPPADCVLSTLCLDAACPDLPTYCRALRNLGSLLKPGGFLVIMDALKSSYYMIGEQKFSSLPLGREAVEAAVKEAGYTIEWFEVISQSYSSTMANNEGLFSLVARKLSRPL
# Chain of Rap guanine nucleotide exchange factor 4 (Homo sapiens) (Q8WZA2 whole entry, looked up): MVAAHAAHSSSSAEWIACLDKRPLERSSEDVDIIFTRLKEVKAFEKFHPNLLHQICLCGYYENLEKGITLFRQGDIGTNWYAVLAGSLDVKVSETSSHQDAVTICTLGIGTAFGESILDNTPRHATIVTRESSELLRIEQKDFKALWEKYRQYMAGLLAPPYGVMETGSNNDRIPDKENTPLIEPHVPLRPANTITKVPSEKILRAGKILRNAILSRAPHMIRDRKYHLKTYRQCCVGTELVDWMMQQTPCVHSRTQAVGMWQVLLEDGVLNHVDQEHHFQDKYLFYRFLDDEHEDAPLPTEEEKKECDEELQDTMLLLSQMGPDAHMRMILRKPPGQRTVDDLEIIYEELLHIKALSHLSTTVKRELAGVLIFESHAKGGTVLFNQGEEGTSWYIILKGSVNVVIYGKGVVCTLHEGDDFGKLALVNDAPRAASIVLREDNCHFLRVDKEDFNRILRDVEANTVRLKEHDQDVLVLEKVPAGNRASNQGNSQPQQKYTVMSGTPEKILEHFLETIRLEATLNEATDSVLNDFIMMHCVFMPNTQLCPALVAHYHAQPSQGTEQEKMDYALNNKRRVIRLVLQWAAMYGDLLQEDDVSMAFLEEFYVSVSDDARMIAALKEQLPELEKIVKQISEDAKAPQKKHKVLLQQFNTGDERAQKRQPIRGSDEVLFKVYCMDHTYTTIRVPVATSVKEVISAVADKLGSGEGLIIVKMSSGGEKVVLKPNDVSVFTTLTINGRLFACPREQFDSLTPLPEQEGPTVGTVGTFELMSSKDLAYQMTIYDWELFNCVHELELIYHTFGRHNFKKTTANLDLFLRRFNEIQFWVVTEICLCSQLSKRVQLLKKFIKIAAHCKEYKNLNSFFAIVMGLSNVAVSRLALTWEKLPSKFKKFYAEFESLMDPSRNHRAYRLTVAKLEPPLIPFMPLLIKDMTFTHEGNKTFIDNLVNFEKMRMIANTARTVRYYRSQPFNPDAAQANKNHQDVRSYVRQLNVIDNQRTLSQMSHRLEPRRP
# Chain of Catechol O-methyltransferase (Homo sapiens) (P21964 whole entry, looked up): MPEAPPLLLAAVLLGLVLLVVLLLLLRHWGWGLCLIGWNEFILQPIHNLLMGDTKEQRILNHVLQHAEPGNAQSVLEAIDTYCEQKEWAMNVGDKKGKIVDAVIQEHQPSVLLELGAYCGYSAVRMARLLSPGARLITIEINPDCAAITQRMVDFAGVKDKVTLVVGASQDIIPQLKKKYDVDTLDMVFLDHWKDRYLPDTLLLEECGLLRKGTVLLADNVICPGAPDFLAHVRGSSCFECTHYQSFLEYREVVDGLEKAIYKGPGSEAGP
# Chain of Phenylethanolamine N-methyltransferase (Homo sapiens) (P11086 whole entry, looked up): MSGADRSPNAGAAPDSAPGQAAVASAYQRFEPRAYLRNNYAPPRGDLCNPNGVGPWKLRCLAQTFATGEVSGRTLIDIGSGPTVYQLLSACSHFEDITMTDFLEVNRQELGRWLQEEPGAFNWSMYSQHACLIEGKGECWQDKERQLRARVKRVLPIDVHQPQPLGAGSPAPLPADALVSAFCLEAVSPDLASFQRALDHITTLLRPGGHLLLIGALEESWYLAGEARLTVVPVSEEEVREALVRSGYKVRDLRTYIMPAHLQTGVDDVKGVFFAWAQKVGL
# Chain of Nuclear receptor subfamily 1 group I member 3 (Homo sapiens) (Q14994 whole entry, looked up): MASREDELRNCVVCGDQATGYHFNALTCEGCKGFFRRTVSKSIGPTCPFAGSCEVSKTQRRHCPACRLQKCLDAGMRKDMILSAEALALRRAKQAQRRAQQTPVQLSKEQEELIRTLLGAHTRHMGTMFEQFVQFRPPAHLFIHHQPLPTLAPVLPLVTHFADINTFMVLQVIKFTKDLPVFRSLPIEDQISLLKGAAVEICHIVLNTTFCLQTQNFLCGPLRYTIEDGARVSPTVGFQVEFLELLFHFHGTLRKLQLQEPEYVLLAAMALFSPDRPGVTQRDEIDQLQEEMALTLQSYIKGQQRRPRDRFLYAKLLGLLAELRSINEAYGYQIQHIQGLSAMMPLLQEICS
compound,measurement,setting,value
COC(=O)C1=C(C)NC(COC(N)=O)=C(C(=O)OC(C)C)C1c1cccc(Cl)c1Cl (centres undefined),Potency,[1],44.1 µM (active)
Clc1ccc2c(c1)N=C(N1CCNCC1)c1ccccc1N2,Potency,[2],inactive
same,outcome,[3],inactive
C[C@@H](O[C@H]1OCCN(Cc2n[nH]c(=O)[nH]2)[C@H]1c1ccc(F)cc1)c1cc(C(F)(F)F)cc(C(F)(F)F)c1,Potency,[2],inactive
CCN1C(=O)c2ccccc2C1Nc1ccc(OCCN2CCCCC2)cc1 (centres undefined),activity,[4],-0.796%
same,"activity change, negative = inhibition",[5],1.78%
same,activity,[6],1.49%
same,activity,[7],0.197%
C[N+](C)(C)CCO,outcome,[8],inactive
same,outcome,[9],inactive
same,outcome,[10],inactive
CCOC(=O)Cn1cccc1-c1nc(-c2ccc(OC)cc2)c(-c2ccc(OC)cc2)s1,activity,[4],-5.88%
same,"activity change, negative = inhibition",[5],-8.59%
same,activity,[6],-5.59%
same,activity,[7],-4.51%
CN(C)c1cc2c(Nc3ccc4c(cnn4Cc4ccccc4)c3)ncnc2cn1,activity,[4],5.63%
same,"activity change, negative = inhibition",[5],6.38%
same,activity,[6],-16.7%
same,activity,[7],-3.6%
Nc1ccc2cc3ccc(N)cc3nc2c1,Potency,[1],inactive
Nc1c(NC/C=C\COc2cc(CN3CCCCC3)ccn2)c(=O)c1=O,activity,[4],-6.1%
same,"activity change, negative = inhibition",[5],2.26%
same,activity,[6],-13.9%
same,activity,[7],-8.61%
O=C(O)CCCC[C@@H]1SC[C@@H]2NC(=O)N[C@@H]21,outcome,[8],inactive
same,outcome,[9],inactive
same,outcome,[10],inactive
Cc1cc(CCCOc2c(C)cc(-c3noc(C(F)(F)F)n3)cc2C)on1,Potency,[2],inactive
OCCc1ccccc1,Potency,[2],inactive
Nc1nc(=O)n([C@@H]2O[C@H](CO)[C@@H](O)[C@@H]2F)cc1I,Potency,[2],inactive
O=C1NC2CCCCN2C12CCN(CCCN1c3ccccc3CCc3ccc(Cl)cc31)CC2 (centres undefined),activity,[4],-2.76%
same,"activity change, negative = inhibition",[5],1.64%
same,activity,[6],-29.7%
same,activity,[7],-1.01%
CCC(=O)O[C@H]1[C@H](O[C@@H]2[C@@H](C)[C@H](O[C@H]3C[C@@](C)(OC)[C@@H](O)[C@H](C)O3)[C@@H](C)C(=O)O[C@H](CC)[C@@](C)(O)[C@H](O)[C@@H](C)C(=O)[C@H](C)C[C@@]2(C)O)O[C@H](C)C[C@@H]1N(C)C,Potency,[1],17.5 µM (active)
COc1c(C)c2c(c(O)c1C/C=C(\C)CCC(=O)OCCN1CCOCC1)C(=O)OC2,Potency,[2],inactive
CCCCCCCCCCCCCCCC[n+]1ccccc1,Potency,[2],11.2 µM (active)
CC(C)(c1ccc(O)cc1)c1ccc(O)cc1,Potency,[1],80.4 µM (active)
CC[C@@H]([C@H](C)O)n1ncn(-c2ccc(N3CCN(c4ccc(OC[C@@H]5CO[C@@](Cn6cncn6)(c6ccc(F)cc6F)C5)cc4)CC3)cc2)c1=O,Potency,[2],inactive
Nc1cccc2c(N)cccc12,Potency,[1],inactive
O=C(Nc1ccc(S(=O)(=O)N2CCOCC2)cc1)c1cc(Cl)ccc1NS(=O)(=O)c1ccc(Cl)s1,Potency,[1],24.8 µM (active)
CC(C)N(CCC(=O)c1ccc2ccccc2c1)Cc1ccccc1,activity,[4],3.44%
same,"activity change, negative = inhibition",[5],9.33%
same,activity,[6],-17.4%
same,activity,[7],4.13%
C=CC[N+]1([C@H]2C[C@H]3[C@@H]4CC[C@H]5C[C@H](OC(C)=O)[C@@H](N6CCCCC6)C[C@]5(C)[C@H]4CC[C@]3(C)[C@H]2OC(=O)CC)CCCCC1,activity,[4],-2.74%
same,"activity change, negative = inhibition",[5],0%
same,activity,[6],-7.38%
same,activity,[7],-11.5%
